High-throughput results as filed in PubChem BioAssay.
TDP1 cell CPT – qHTS for Inhibitors of human tyrosyl-DNA phosphodiesterase 1 (TDP1): qHTS in cells in presence of CPT; chicken DT40 Tdp1-/-;hTDP1 cells + 20 nM CPT, ATP luminescence, 48 h; Potency, µM (titrated, usually from 46.2 µM), for the others: at the highest dose activity change, negative = growth inhibition, most hits filed as inhibitors; 420,000 compounds, 12% hits; note: potency is the fitted concentration of half-maximal effect; nearly all actives have a fitted effect of over 55% in size
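Chicken DT40 Tdp1-/- cells complemented with human TDP1, 400 cells/well, exposed to compounds plus 20 nM camptothecin for at least 48 h at 37 C; viability read as ATP content by CellTiter-Glo luminescence.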
HT1080NT lethal – qHTS for induction of synthetic lethality in tumor cells producing 2HG: qHTS for the HT-1080-NT fibrosarcoma cell line; Potency, µM (doses to about 46.1 µM), inactives show at the highest dose activity, negative = less viability, actives largely listed as cytotoxic; AID 686970, 2013; HT-1080-NT fibrosarcoma viability, CellTiter-Glo ATP luminescence, 48 h; 360,000 compounds, 1.6% hits;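 note: NT is the 2HG producing partner of a matched IDH1 knockdown line; potency is the fitted concentration of half-maximal effect; 0% = DMSO-treated cells and -100% = media-only wells without cells; nearly all actives have a fitted effect of over 55% in size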
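Viability of the 2HG-overproducing fibrosarcoma line after 48 hours of compound exposure at 37 degrees C was determined by luminescence with CellTiter-Glo, and concentration-effect curves were then fitted and categorized.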
12-LOX inh – Primary qHTS assay for inhibitors of human arachidonate 12S-lipoxygenase (ALOX12): Round 2 | Polyunsaturated fatty acid lipoxygenase ALOX12 (Homo sapiens), P18054 | 580,000 compounds, 1.1% hits | purified 12hLO, xylenol orange hydroperoxide absorbance | Potency, µM (titrated, usually from 108 µM), for the others: at the top dose activity change, negative = inhibition, usual class: inhibitors; note: potency is the fitted concentration of half-maximal effect
Target sequence (P18054 whole entry, looked up): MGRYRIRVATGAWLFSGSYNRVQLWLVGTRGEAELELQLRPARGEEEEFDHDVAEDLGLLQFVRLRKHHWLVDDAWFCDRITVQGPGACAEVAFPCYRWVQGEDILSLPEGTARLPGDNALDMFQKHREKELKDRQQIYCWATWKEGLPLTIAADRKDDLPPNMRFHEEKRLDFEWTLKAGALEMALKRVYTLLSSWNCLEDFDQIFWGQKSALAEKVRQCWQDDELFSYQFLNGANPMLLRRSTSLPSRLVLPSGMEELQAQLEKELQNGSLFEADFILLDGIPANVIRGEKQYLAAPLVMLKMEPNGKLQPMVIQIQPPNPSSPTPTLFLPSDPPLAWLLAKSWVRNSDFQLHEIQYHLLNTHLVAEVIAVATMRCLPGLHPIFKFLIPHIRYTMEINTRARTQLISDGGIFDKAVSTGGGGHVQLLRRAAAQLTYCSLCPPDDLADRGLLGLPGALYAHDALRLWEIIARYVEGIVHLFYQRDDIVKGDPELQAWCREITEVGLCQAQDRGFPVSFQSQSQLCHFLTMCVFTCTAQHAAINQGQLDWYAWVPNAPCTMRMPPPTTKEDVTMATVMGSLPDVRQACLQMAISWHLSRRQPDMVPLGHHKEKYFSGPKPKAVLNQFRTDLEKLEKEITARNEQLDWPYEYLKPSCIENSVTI
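Purified human 12hLO at 150 nM in 25 mM Hepes, 0.01% Triton X-100, pH 7.0, preincubated 15 min at room temperature with compound. Reaction started with 40 uM arachidonic acid, 30 min at room temperature. Hydroperoxide measured by Fe-xylenol orange, 573/405 nm absorbance ratio.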
IL1B secr inh – qHTS for Inhibitors of Inflammasome Signaling: IL-1-beta AlphaLISA Primary Screen; 360,000 compounds, 4.7% hits; activity change, % at 57.5 µM; THP-1 LPS/ATP IL-1B secretion, AlphaLISA, 16 h; stronger effect = lower value; in the data active = activity change below about -50%; inconclusive = mostly about -30% to -49%
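Secreted IL-1B measured by AlphaLISA bead assay after 16 h compound exposure of THP-1 cells; compounds (final up to 57.5 uM) added 1 h before LPS (250 ng/mL) and ATP (1.25 mM) stimulation; lower signal means less secretion.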
HT1080 IDH1KD tx – qHTS for induction of synthetic lethality in tumor cells producing 2HG: qHTS for the HT-1080-IDH1KD cell line. HT-1080 IDH1 knockdown viability, ATP luminescence, 48 h. Potency, µM (highest dose often 46.1 µM), for inactives: at the highest dose activity, negative = toxicity, most hits filed as cytotoxic. 360,000 compounds, 2% hits. AID 686971, 2013;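 note: potency is the fitted concentration of half-maximal effect; 0% = DMSO wells and -100% = cell-free medium wells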
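IDH1KD HT-1080 cells, 750/well, RPMI + 5% FBS; compound pinned after 2 h settling; 48 h, 37 °C; CellTiter-Glo luminescence; % activity normalised to DMSO and no-cell wells; curves fitted, classed by r2 and efficacy.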
DT40 TDP1 no CPT – qHTS for Inhibitors of human tyrosyl-DNA phosphodiesterase 1 (TDP1): qHTS in cells in absence of CPT. Potency, µM (series often up to 46.2 µM), inactives show at the highest dose activity change, negative = growth inhibition, actives largely listed as inhibitors. 420,000 compounds, 15% hits. DT40 Tdp1-/- hTDP1 cells, no CPT, ATP luminescence, 48 h. AID 686978, 2013; note: potency is the fitted concentration of half-maximal effect; nearly all actives have a fitted effect of over 55% in size
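Cells were dispensed at 400 per well, compounds added by pin tool, plates incubated ≥48 hr at 37 °C, then CellTiter-Glo added for 30 min at room temperature before luminescence reading. Line: DT40 Tdp1-/- complemented with hTDP1; camptothecin omitted.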
Starred values were filed as active, the others as inactive; ? = inconclusive; nt = no result given; [ ] = another dose, or the depositor's remark. The full list was thinned out, with hits kept by preference. Unless noted, calls come from the whole dose curve; as a rule, active = well fitted curve in the direction sought with a large enough effect; inconclusive = small, poorly fitted or top-dose-only effect, or another doubt; inactive = no such curve, though single readings can be large; an effect the other way counts as inactive or inconclusive. Unless noted, % is set by controls: 0 for no effect and ±100 for the full control effect.

SMILES | TDP1 cell CPT | HT1080NT lethal | 12-LOX inh | IL1B secr inh | HT1080 IDH1KD tx | DT40 TDP1 no CPT
CCc1ccc(CNC(C)(C)CO)cc1 | nt | nt | -29.3% | nt | nt | nt
COC(=O)C(NC(=O)c1ccc(OC)cc1)(Nc1nc(C2CC2)cs1)C(F)(F)F (stereo not drawn) | nt | nt | -21.7% | nt | nt | nt
CC1CCc2c(sc3nnn(Cc4ccccc4Cl)c(=O)c23)C1 (stereo not drawn) | ? | nt | -20.5% | nt | nt | 20.6µM*
CC(C)(C)c1ccc(C(=O)C2CCCN(C(=O)C3CCOCC3)C2)cc1 (stereo not drawn) | ? | -1.1% | 4.5% | 26.4 | 18.2% | 16.4µM*
Cc1nc2c(C(=O)NC3CCCC3)cnn2c(C)c1Cc1ccccc1Cl | nt | nt | -21.2% | nt | nt | nt
COc1ccccc1CCNC(=O)C(=O)NCC(c1cccs1)S(=O)(=O)c1cccs1 (stereo not drawn) | ? | nt | -29.4% | nt | nt | ?
CCN1C(=O)C(CC(=O)Nc2ccc(OC)cc2)N(CCc2ccc(OC)cc2)C1=S (stereo not drawn) | ? | -26.3% | ? | -86.3* | 1.2% | ?
CCN1C(=O)c2ccccc2Sc2ccc(NC(=O)Nc3cc(C)cc(C)c3)cc21 | 11.6µM* | nt | ? | nt | nt | 6.51µM*
CN(CC1CCOC1)S(=O)(=O)c1ccc(F)c(Cl)c1 (stereo not drawn) | nt | nt | 15.6% | nt | nt | nt
Cc1cc(C)[nH]n1 | nt | nt | -15.6% | nt | nt | nt
CC(=O)c1ccc(N2CCN(C(=O)CCS(=O)(=O)c3ccc4c(c3)CCN4C(C)=O)CC2)cc1 | 20.6µM* | 0.7% | -0.4% | 3.1 | -1.3% | ?
Cc1cc(C(=O)NC2CCCCC2)c2ccccc2n1 | nt | nt | -4.7% | nt | nt | nt
Cc1nc(-c2c(-c3ccc(O)cc3O)noc2C(F)(F)F)cs1 | 18.4µM* | -10.9% | 0.0% | 13.4 | -13.7% | 16.4µM*
NNC(=O)COc1ccc2oc3c(c2c1)CCCC3 | -3.4% | -6.1% | 15.0% | 2.0 | -4.5% | -4.3%
Cc1c(-c2ccccc2)c(=O)oc2c(CN3CCOCC3)c(O)ccc12 | ? | nt | -26.8% | nt | nt | ?
CN(Cc1ccco1)C(=O)c1c[nH]c2ccc(S(=O)(=O)Nc3ccc4c(c3)OCCO4)cc2c1=O | -12.1% | 6.4% | -20.4% | -6.9 | -4.7% | 2.2%
CCCCNC(=O)c1cnn2c(C)c(Cc3c(F)cccc3Cl)c(C)nc12 | 7.31µM* | nt | -24.1% | nt | nt | 3.66µM*
O=S(=O)(NCc1cccnc1)c1ccc2ccccc2c1 | ? | -10.6% | 16.6% | -0.5 | -6.5% | 20.6µM*
CCOc1ccc(OCC)c(NC(=O)CN2CCN(C(=O)c3ccco3)CC2)c1 | ? | 3.3% | 0.0%[57.4 µM] | -17.1 | 0.3% | ?
c1ccc(COc2cccc(CNCc3cccnc3)c2)cc1 | -23.2% | -9.4% | ? | -0.8 | -3.1% | ?
CCOc1ccc(CCN2C(=O)C(=O)N([C@@H](Cc3ccccc3)CN3CCC[C@H]3CN3C(=O)C(=O)NC[C@@H]3CC(C)C)C[C@@H]2Cc2ccc(O)cc2)cc1 | -91.2% | ? | -160.3% | -53.0* | ? | ?
CC(NS(=O)(=O)OCC(Cl)(Cl)Cl)c1ccc(C(C)(C)C)cc1 (stereo not drawn) | 16.4µM* | ? | -0.7% | -72.1* | 29.1µM* | ?
Cc1cc(Nc2cccc(Cl)c2)nc(N2CCOCC2)n1 | 14.6µM* | -7.9% | -17.6% | 2.5 | -13.5% | ?
CC(=O)Nc1ccc(-c2ccnc3c2CC(C)(C(=O)Nc2cccc(C(F)(F)F)c2)O3)cc1 (stereo not drawn) | 14.6µM* | ? | -14.4% | -62.0* | ? | ?
Cc1cccc(OCCNC(=O)c2ccc(Oc3ccc(C(F)(F)F)cc3[N+](=O)[O-])cc2)c1 | -7.1% | -3.6% | -23.9% | -5.2 | -1.5% | -22.0%
SMILES | TDP1 cell CPT | HT1080NT lethal | 12-LOX inh | IL1B secr inh | HT1080 IDH1KD tx | DT40 TDP1 no CPT
O=C(Nc1cc(=O)[nH]c2nc(-c3ccccc3)nn12)c1ccccc1Cl | -20.2% | 9.1% | -3.0% | 37.9 | -0.5% | 11.6µM*
Cc1ccc(OCC(COCc2ccccc2)NC(C)C)cc1 (stereo not drawn) | ? | -25.5% | ? | ? | -27.4% | 18.4µM*
Brc1ccc(-c2csc3ncnc(Sc4nnc(C5CC5)o4)c23)cc1 | nt | nt | 10.1% | nt | nt | nt
O=C(Cn1cncn1)N/N=C/c1ccccc1O | 14.6µM* | -20.7% | 7.1% | 36.9 | 0.1% | 13µM*
COC(=O)[C@@]1(Cc2ccccc2)[C@H]2C(=O)N(C)C(=O)[C@H]2[C@H]2CN=C(SCc3ccc(Cl)cc3)N21 | 13µM* | -8.5% | -25.8% | 0.0 | -2.9% | 11.6µM*
COc1cc2c(cc1OC)C1=NC(=O)CN1C(SCc1ccc(C)cc1)=N2 | 6.51µM* | -3.4% | ? | 9.9 | -0.1% | 2.59µM*
COc1cc(C2C3=C(CCCC3=O)Nc3ccc4ncccc4c32)ccc1O (stereo not drawn) | 6.51µM* | ? | -17.3% | 11.0 | 6.51µM* | 6.51µM*
CC1(C(=O)Nc2ccccc2)Cc2c(-c3cccc(C(F)(F)F)c3)ccnc2O1 (stereo not drawn) | ? | -2.3% | -4.2% | ? | -18.1% | ?
COC(=O)CN1C(=O)Nc2ccc(Br)cc2C1c1ccccc1Cl (stereo not drawn) | ? | ? | nt | 0.0 | ? | ?
COc1ccc(CNC(=O)c2ccc3c(=O)n(-c4ccccc4)c(=O)[nH]c3c2)cc1 | 7.7% | 26.6% | nt | 14.0 | 15.7% | -6.9%
COc1ccccc1CN(Cc1nc2ccccc2c(=O)[nH]1)C(=O)Nc1ccccc1 | 3.55µM* | -11.0% | 1.3% | -6.2 | 5.8% | 3.55µM*
Cc1cccc(NC(=O)CSc2cn(CC(=O)N3CCC(C)CC3)c3ccccc23)c1C | 23.1µM* | nt | -22.3% | nt | nt | 9.2µM*
CCC(=O)N1c2ccc(S(=O)(=O)CCC(=O)N3CCN(c4ccc(F)cc4)CC3)cc2CC1C (stereo not drawn) | 14.6µM* | nt | 0.0% | nt | nt | 13µM*
COc1ccccc1Cc1c(-c2ccccc2)nc2ccc(Br)cn12 | 14.6µM* | ? | ? | 24.6 | ? | 13µM*
Oc1cc2cc(-c3csc(-c4ccc(F)cc4)n3)ccc2[nH]1 | 1.12µM* | nt | nt | nt | nt | 2.82µM*
